Screens as filed in PubChem.
POLK inh = blocks human DNA polymerase kappa activity; Q9UBT6; purified Pol kappa, fluorescent DNA synthesis assay, 10 min; Potency, µM (doses to about 107 µM), without a hit: at the highest dose activity, negative = inhibition, most hits filed as inhibitors; hit rate 0.53% among 400,000; further: on the % scale 0 is the no-effect control and ±100 the full control effect
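Readout: fluorescence, taken kinetically at 0 and 10 min. Conditions: 10 nM Pol kappa, 15 min RT compound preincubation, 50 nM substrate final. Controls: enzyme-free buffer wells.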
KAT2A inh = blocks human GCN5L2 histone acetyltransferase | Q92830 | GCN5L2 HAT assay, ThioGlo1 CoA-SH fluorescence | Potency, µM (titrated, usually from 58.9 µM), for the others: at the top dose activity change, negative = inhibition, actives largely listed as inhibitors | hit rate 0.21% among 390,000; further: on the % scale 0 is the no-effect control and ±100 the full control effect
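qHTS, 1536-well. 20nM enzyme, pH 7.5 HEPES/EDTA/Tween-20 buffer; 15 min compound preinc., RT. Start: 75uM H3(1-25), 70uM AcCoA, 50uM ThioGlo1. Read Ex340/Em540 at t=0 (autofluorescence flag) and t=20 min.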
Pol beta inh = blocks human DNA polymerase beta activity. AID 485314. Potency, µM (highest dose often 114 µM), inactives show at the top dose activity change, negative = inhibition, actives largely listed as inhibitors. Pol beta primer extension/strand displacement, fluorescence kinetic. hit rate 1.3% among 340,000; further: on the % scale 0 is the no-effect control and ±100 the full control effect
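Human Pol beta at 10 nM; strand-displacement substrate 50 nM final. Compound exposure 15 min at room temperature before start, reaction 10 min at room temperature.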
GLS inh = blocks human kidney-isoform glutaminase activity | O94925 | GLS enzymatic activity, qHTS titration | Potency, µM (doses to about 45.5 µM), for inactives: top-dose activity change, negative = inhibition, most hits filed as inhibitors | hit rate 0.21% among 410,000; further: on the % scale 0 is the no-effect control and ±100 the full control effect
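hKGA in 45 mM KH2PO4 (pH 8.2), 0.02% Tween-20 with compound, then 1mM L-Glutamine (stock as added) plus glutamate oxidase/HRP/Amplex red coupling mix. Fluorescence read initially and after 30 min at RT; signal change reflects glutamate formation.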
Pol iota inh = DNA polymerase iota (human) inhibition | Potency, µM (highest dose often 115 µM), inactives show at the highest dose activity, negative = inhibition, usual class: inhibitors | Pol iota fluorescent replication assay, 10 min | hit rate 1% among 390,000
Target sequence (Q9UNA4 whole entry, looked up): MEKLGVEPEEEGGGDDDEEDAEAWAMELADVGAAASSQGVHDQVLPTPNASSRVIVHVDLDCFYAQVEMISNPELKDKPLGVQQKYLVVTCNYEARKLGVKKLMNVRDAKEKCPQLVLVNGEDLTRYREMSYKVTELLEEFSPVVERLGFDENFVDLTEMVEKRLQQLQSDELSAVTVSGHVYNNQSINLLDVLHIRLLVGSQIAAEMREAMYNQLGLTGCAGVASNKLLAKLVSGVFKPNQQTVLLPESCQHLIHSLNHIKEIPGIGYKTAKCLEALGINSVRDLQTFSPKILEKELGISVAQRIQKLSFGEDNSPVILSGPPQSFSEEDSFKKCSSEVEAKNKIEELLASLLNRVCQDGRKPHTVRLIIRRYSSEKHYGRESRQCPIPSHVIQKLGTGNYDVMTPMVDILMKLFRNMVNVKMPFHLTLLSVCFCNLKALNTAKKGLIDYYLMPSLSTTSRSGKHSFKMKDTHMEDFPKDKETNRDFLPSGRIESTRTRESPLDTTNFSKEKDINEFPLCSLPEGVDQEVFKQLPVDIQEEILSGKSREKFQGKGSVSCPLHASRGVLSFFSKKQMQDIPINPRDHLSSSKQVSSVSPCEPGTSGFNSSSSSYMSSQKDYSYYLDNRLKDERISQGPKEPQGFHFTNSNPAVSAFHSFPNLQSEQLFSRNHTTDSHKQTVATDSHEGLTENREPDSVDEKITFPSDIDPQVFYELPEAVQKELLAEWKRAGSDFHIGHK
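Pol iota at 10 nM preincubated 15 min with compounds at room temperature; reaction started with fluorescent substrate, 50 nM final. Fluorescence read kinetically at 0 and 10 min; buffer-only wells as negative control.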
Pol eta inh = DNA polymerase eta (human) inhibition; Potency, µM (doses to about 114 µM), for inactives: at the highest dose activity change, negative = inhibition, hits mostly inhibitors; Q9Y253; AID 588591; hit rate 1.2% among 390,000; recombinant Pol eta, fluorescent DNA replication assay; further: on the % scale 0 is the no-effect control and ±100 the full control effect
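Fluorescent replication assay: 50 nM final substrate added after a 15 min room-temperature compound preincubation with 10 nM enzyme. Signal taken at 0 min and again at 10 min.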
TbPGK inh = blocks T. brucei phosphoglycerate kinase. shares compounds with POLK inh. TbPGK coupled GAPDH assay, Kinase-Glo luminescence. Potency, µM (doses to about 57.5 µM), without a hit: at the highest dose activity change, negative = inhibition, actives largely listed as inhibitors. hit rate 79% among 500; further: on the % scale 0 is the no-effect control and ±100 the full control effect; nearly all actives have a fitted effect of over 65% in size
POLI cherry-pick = Human Pol iota inhibitor confirmatory assay; hit rate 77% among 1,500; AID 720496; Pol iota primer extension, TAMRA/BHQ fluorescence; Potency, µM, hits mostly inhibitors; shares compounds with POLK inh
Active calls of the source: *; ? = inconclusive; · = no result given; [ ] = dose if it differs, or a comment. Rows were chosen to be rich in hits. Some 2.4% of all compounds tested hit in one or more screens of this group. The call rests on the fitted dose curve; in most records, active means well fitted curve in the direction sought with a large enough effect; inconclusive means small, poorly fitted or top-dose-only effect, or another doubt; inactive means no such curve, though single readings can be large; an effect the other way counts as inactive or inconclusive. Potency means the concentration at half of the fitted maximal effect.

SMILES	POLK inh	KAT2A inh	Pol beta inh	GLS inh	Pol iota inh	Pol eta inh	TbPGK inh	POLI cherry-pick
NS(=O)(=O)c1ccc(NC(=O)/C=C/c2ccco2)cc1	50.1µM*	-4.0%	25.1µM*	-3.5%	17.8µM*	20µM*	8.19µM*	·
CC1(C)CCCN(C(=O)c2coc(=O)c(Br)c2)C1	14.1µM*	-24.9%	0.447µM*	10µM*	10µM*	0.891µM*	0.819µM*	·
O=C(N/N=C/c1cccnc1)c1cc(O)c(O)c(O)c1	?	-19.8%	?	12.0%	?	-17.7%	·	23.8*
CC(C)CCN1C(=O)c2ccc(C(=O)Nc3cc(C(=O)O)cc(C(=O)O)c3)cc2C1=O	4.1%	-2.7%	-1.9%	-0.3%	129.2%	-20.2%	·	·
COc1cc(-c2nn3c(-c4cc(-c5ccccc5)n[nH]4)nnc3s2)cc(OC)c1OC	-16.2%	·	·	·	1.7%	·	·	·
COc1ccccc1NCCC(=O)OCC(=O)NCc1ccco1	79.4µM*	-16.4%	17.8µM*	32.0%	6.31µM*	5.62µM*	·	?
CSc1ccc(/C=C/c2nc3ccccc3n2S(=O)(=O)c2ccc(F)c(C)c2)cc1	-6.7%[60.1 µM]	2.4%	13.5%	4.8%	2.3%	-20.4%	10.3µM*	·
O=C(N/N=C/c1c(O)ccc2ccccc12)c1ccc(Br)o1	-0.3%	-10.9%	12.6µM*	-14.4%	100.7%	?	18.3µM*	·
CCOc1ccccc1CNC(=O)C1CCN(c2nn3cc(-c4ccc(F)cc4)nc3s2)CC1	-15.6%	-5.6%	-2.9%	-7.1%	-5.2%	-7.8%	·	·
c1ccc(-c2noc(-c3ccncc3)n2)nc1	4.2%	0.3%	28.2%	-7.1%	29.0%	-11.9%	18.3µM*	·
Cc1nc([N+](=O)[O-])cn1-c1ccc([N+](=O)[O-])cc1	·	·	·	-0.7%	·	·	·	·
O=C(OCCC12CC3CC(CC(C3)C1)C2)c1ccc(NCc2cc(O)ccc2O)cc1	79.4µM*	·	·	-13.1%	79.4µM*	?	16.3µM*	·
CCCS(=O)(=O)c1cnc(C2COc3ccccc3O2)nc1N (stereo not given)	-16.6%	9.9%	1.1%	-1.7%	-9.0%	-7.1%	18.3µM*	·
Cc1ccccc1/C=C\c1nc2ccccc2c(=O)[nH]1	-3.8%	-15.4%	25.1µM*	19.9%	?	?	·	?
COc1ccc(-n2nnc3c(=O)n(CC(=O)Nc4ccc5c(c4)OCCO5)cnc32)cc1OC	-0.9%	-12.0%	?	-12.0%	18.3%	25.1µM*	·	67*
O=C1C2C3C=CC(CC3)C2C(=O)N1c1nccs1 (stereo not given)	17.8µM*	-16.1%	22.4µM*	2.6%	15.8µM*	?	·	75.2*
NC(=O)C(OC(=O)CNC(=O)C1CCCCC1)c1ccccc1 (stereo not given)	-5.1%	·	·	·	11.7%	·	·	·
Cc1nc(-c2cccc(NC(=O)c3ccc(-n4nccc4C)cc3)c2)cs1	-13.6%	-5.8%	·	-2.4%	-8.0%	-8.5%	·	·
[2H]c1c([2H])c([2H])c2c([nH]c(=S)n2C2CCN(CCCC(=O)c3ccc(F)cc3)CC2)c1[2H]	·	·	·	8.4%	·	·	·	·
N#CCNC(=O)c1nn2c(C(F)(F)F)cc(-c3ccccc3)nc2c1Br	-7.3%	0.1%	14.6%	-1.8%	163.0%	-22.4%	·	·
CCOc1ccc(C2CC(=O)c3c([nH]c(C(=O)OC)c3C)C2)cc1OC (stereo not given)	0.2%	·	?	2.5%	13.3%	15.8µM*	·	?
O=C(CCS(=O)(=O)c1ccc(Br)cc1)NCc1ccco1	-2.0%	-5.9%	?	?	25.9%	?	16.3µM*	·
CC(=O)N[C@@H](CCCNC(=N)N)C(=O)N[C@H](CC1CCCCC1)C(=O)N[C@@H]1CCC2SC[C@@H](C(=O)N[C@H](CCCNC(=N)N)C(=O)N[C@H](Cc3ccc(Cl)cc3)C(N)=O)N2C1=O (stereo not given in full)	1.8%[60.1 µM]	31.0%	·	·	·	·	·	·
O=C(NNC(=O)c1cc2cc3ccccc3nc2s1)c1cccc(Cl)c1	79.4µM*	-14.6%	1.41µM*	14.3%	?	?	·	?
O=C(NCc1cccc(Cl)c1)c1cnc(N2CCCCC2)c2ccccc12	-4.2%[60.1 µM]	-8.1%	-8.6%	0.7%	41.1%	-19.5%	·	·
SMILES	POLK inh	KAT2A inh	Pol beta inh	GLS inh	Pol iota inh	Pol eta inh	TbPGK inh	POLI cherry-pick
COc1ccc(Cl)cc1C(=O)Nc1ccc(NC(=O)c2ccco2)cc1	-10.0%	-0.5%	-22.4%	0.7%	10.8%	-12.1%	·	·
C=C(C)C(=O)Nc1cccc(C2=NOC3(C2)C[C@@H](C(N)=O)N(C(=O)c2cc([N+](=O)[O-])cc([N+](=O)[O-])c2)C3)c1 (stereo not given in full)	?	0.2%	14.1µM*	-26.3%	?	20µM*	?	·
O=C(Nc1ccc(Cl)cc1Cl)[C@@H]1CC=C[C@@H]2CCN(C3CC3)C(=O)[C@@H]21	11.6%	·	·	·	11.8%	·	·	·
Cc1ccc(C(=O)/C=C\C(=O)c2ccc(C)cc2)cc1	-2.5%	1.0%	4.0%	-8.7%	9.1%	-5.0%	·	·
Cc1ccc(NC(=O)N2CC3CCCN3c3ccccc32)c(C)c1 (stereo not given)	-29.5%	12.6%	-3.7%	29.2%	8.8%	-11.9%	·	·
O=C(CCc1ccc(S(=O)(=O)N2CCOCC2)cc1)N/N=C/c1ccc(O)c(O)c1O	8.91µM*	-18.7%	12.6µM*	-4.5%	2.82µM*	?	·	?
Oc1ccc(-c2nc3ccccc3s2)c(O)c1	-6.8%	-18.2%	-23.0%	5.4%	-27.7%	-19.1%	·	·
Oc1ccc(CCNc2c3ccccc3nc3ccccc23)cc1O	?	-4.5%	7.08µM*	?	39.8µM*	?	·	75.2*
Cc1ccsc1/C=N/Nc1nc(=O)[nH]nc1C	-2.7%	-17.1%	18.1%	0.5%	-15.0%	-18.3%	18.3µM*	·
CO[C@H]1/C=C\O[C@@]2(C)Oc3c(C)c(O)c4c(O)c(c(C=NN5CCN(C6CCCC6)CC5)c(O)c4c3C2=O)NC(=O)C(C)=CC=C[C@H](C)[C@H](O)[C@@H](C)[C@@H](O)[C@@H](C)[C@H](OC(C)=O)[C@H]1C	-14.8%	·	·	·	5.5%	·	·	·
CCOc1cc(/C=N/NC(=O)c2nnn(-c3nonc3N)c2C)ccc1OCc1ccc(C)cc1	·	·	·	?	·	10µM*	·	23.8*
Cc1ccc(C(=O)OCC(=O)NC(C)c2ccccc2)s1 (stereo not given)	-10.5%	0.4%	·	-21.1%	17.9%	-6.5%	·	·
O=C(c1ccccc1)c1ccc(O)c(O)c1O	22.4µM*	·	·	10µM*	28.2µM*	8.91µM*	5.8µM*	·
